The values below come from PubChem BioAssay (NCI).

This is part of a sample that, as a whole, favours compounds with a hit. Of some 83,000 tested, about 20% had one in any assay.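 Single-concentration screen, 48 h exposure, 96-well plates. Endpoint: percent growth. Below 10 = active.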 A number with no mark means an inactive call. The source made the active and inactive calls.

Among the test systems are HCT-15 colon; HT29 colon; SNB-75 CNS; SNB-19 CNS; U251 CNS; PC-3 prostate; SK-MEL-5 melanoma; UACC-62 melanoma; LOX IMVI melanoma; SK-MEL-28 melanoma; EKVX NSCLC; SN12C renal; UO-31 renal; TK-10 renal; ACHN renal; CAKI-1 renal; A498 renal; CCRF-CEM leukemia; MOLT-4 leukemia.
Holding throughout (test): NCI-60 one-dose screen, 48 h (100 = growth as untreated, 0 = no growth, -100 = all killed)
Holding throughout (settings): 10 µM unless noted

As for `COc1cc(NC2CCC(=O)N2c2ccc(Cl)cc2Cl)cc(OC)c1OC` (centres undefined), the growth in the test with HCT-15 colon was 108%; in the test with HT29 colon, 107%; in the test with SNB-75 CNS, 86.5%; in the test on SNB-19 CNS it was 101%; in the test with U251 CNS it was 97.7%; in the test with PC-3 prostate, 95.9%. Also, the growth in the test on SK-MEL-5 melanoma was 103%; in the test with UACC-62 melanoma it was 104%; in the test with LOX IMVI melanoma, 96.6%; in the test on SK-MEL-28 melanoma, 104%; in the test with EKVX NSCLC, 100%; in the test on SN12C renal, 109%. The growth was 94.5% in the test on UO-31 renal; 104% in the test on TK-10 renal; 110% in the test with ACHN renal; 95.7% in the test with CAKI-1 renal; 89.2% with A498 renal; 90.5% in the test on CCRF-CEM leukemia. Also, the growth with MOLT-4 leukemia is 96.2%.

In the case of `CCNC(=O)Nc1nc2ccc(Oc3ccnc(C(=O)NC)c3)cc2s1`, the growth was 52.7% in the test on HCT-15 colon; 29.8% in the test on HT29 colon; 77.1% in the test on SNB-75 CNS; 81% in the test on SNB-19 CNS; 58% in the test with U251 CNS; 76.1% with PC-3 prostate. Moreover, the growth was 66.8% in the test with SK-MEL-5 melanoma; 60% in the test with UACC-62 melanoma; 70.7% in the test on LOX IMVI melanoma; 80.3% in the test on SK-MEL-28 melanoma; 85.9% in the test on EKVX NSCLC; 91.9% with SN12C renal. Also, the growth in the test with UO-31 renal is 88.2%; with TK-10 renal, 86.5%; in the test with ACHN renal, 96.4%; with CAKI-1 renal it was 92.5%; in the test with A498 renal, 69.9%; in the test on CCRF-CEM leukemia, 62.8%. Further, the growth in the test with MOLT-4 leukemia is 47.9%.

As for `COc1cccc2cc(-c3nc(C4CCC(C(=O)O)CC4)n4ncnc(N)c34)[nH]c12` (centres undefined), the growth was 16.4% with HCT-15 colon; 14.3% with HT29 colon; -43.1% (active) in the test with SNB-75 CNS; 15.7% in the test with SNB-19 CNS; 9.1% (active) in the test with U251 CNS; 13.3% in the test with PC-3 prostate. For the same compound, the growth with SK-MEL-5 melanoma is -28.7% (active); in the test on UACC-62 melanoma it was -32.2% (active); in the test with LOX IMVI melanoma it was -4.84% (active); in the test with SK-MEL-28 melanoma, -9.6% (active); in the test on EKVX NSCLC it was 11.6%; in the test with SN12C renal it was 14%. For the same compound, the growth is -12.4% (active) in the test on UO-31 renal; -22.3% (active) with TK-10 renal; 4.68% (active) with ACHN renal; -22.7% (active) with CAKI-1 renal; -50.6% (active) in the test on A498 renal; 9.93% (active) in the test with CCRF-CEM leukemia. Besides, the growth in the test with MOLT-4 leukemia is 15.2%.

Regarding `Cc1cc(NCC(=O)Nc2ccc(-c3nc4ccccc4s3)cc2)no1`, the growth is 90.7% in the test with HCT-15 colon; 105% in the test with HT29 colon; 111% in the test on SNB-75 CNS; 96.5% with SNB-19 CNS; 88.1% in the test on U251 CNS; 96.6% with PC-3 prostate. Besides, the growth was 87.7% in the test with SK-MEL-5 melanoma; 86.5% with UACC-62 melanoma; -42.7% (active) with LOX IMVI melanoma; 110% with SK-MEL-28 melanoma; 108% with EKVX NSCLC; 102% with SN12C renal. Moreover, the growth is 77% in the test with UO-31 renal; 92.1% in the test with TK-10 renal; 111% in the test with ACHN renal; 104% in the test on CAKI-1 renal; 89.7% in the test with A498 renal; 53.7% in the test with CCRF-CEM leukemia. Moreover, in the test on MOLT-4 leukemia, the growth is 46.7%.

For the compound `Cn1cc(-c2ccc(F)c(C(F)(F)F)c2)nc1C1CCN(c2ncnc3[nH]ncc23)CC1`, the growth in the test with HCT-15 colon was 70%; with HT29 colon it was 60.8%; in the test on SNB-75 CNS it was -15% (active); with SNB-19 CNS, 52.5%; in the test with U251 CNS it was 48%; in the test with PC-3 prostate, 71%. Further, the growth in the test with SK-MEL-5 melanoma was 95.1%; in the test on UACC-62 melanoma, 75.7%; in the test with LOX IMVI melanoma it was 69.4%; with SK-MEL-28 melanoma it was 86.2%; in the test on EKVX NSCLC it was 88%; with SN12C renal, 63.7%. Further, the growth in the test on UO-31 renal is 63.8%; in the test on TK-10 renal, 66.6%; with ACHN renal, 73.4%; in the test with CAKI-1 renal, 62.2%; in the test on A498 renal it was 66.5%; in the test with CCRF-CEM leukemia it was 72.4%. For the same compound, the growth in the test on MOLT-4 leukemia is 65.5%.

On to `CCc1cnn2c(NCc3ccc[n+]([O-])c3)cc(N3CCCC[C@H]3CCO)nc12`, for which the growth with HCT-15 colon is 0.896% (active); in the test on HT29 colon it was -29.3% (active); in the test on SNB-75 CNS, -74.4% (active); with SNB-19 CNS, 6.92% (active); in the test on U251 CNS, -8.91% (active); with PC-3 prostate, -20.5% (active). Also, the growth in the test on SK-MEL-5 melanoma is -40.2% (active); with UACC-62 melanoma, -70.7% (active); in the test with LOX IMVI melanoma it was 5% (active); with SK-MEL-28 melanoma, -34.3% (active); in the test with EKVX NSCLC, -11.2% (active); in the test on SN12C renal it was 4.31% (active). Besides, the growth was -7.4% (active) with UO-31 renal; -16% (active) with TK-10 renal; 2.95% (active) in the test on ACHN renal; 6.71% (active) with CAKI-1 renal; -60.4% (active) in the test on A498 renal; -0.938% (active) in the test with CCRF-CEM leukemia. Also, the growth with MOLT-4 leukemia is -9.3% (active).

In the case of `COCc1c(-c2ccc(NC(=O)Nc3cc(C(F)(F)F)ccc3F)c(F)c2)c2c(N)ncnn2c1CN1CCOCC1`, the growth with HCT-15 colon is -21% (active); in the test with HT29 colon it was -26.8% (active); in the test on SNB-75 CNS, -95.8% (active); in the test with SNB-19 CNS it was -14.9% (active); in the test on U251 CNS, -35.5% (active); in the test on PC-3 prostate, -25.4% (active). Besides, the growth with SK-MEL-5 melanoma is -78.9% (active); in the test on UACC-62 melanoma, -38.8% (active); in the test on LOX IMVI melanoma, -81.7% (active); in the test on SK-MEL-28 melanoma, -6.65% (active); with EKVX NSCLC, -25.4% (active); with SN12C renal, -10.8% (active). The growth in the test on UO-31 renal is -20% (active); in the test on TK-10 renal, -43% (active); in the test with ACHN renal it was -1.81% (active); in the test on CAKI-1 renal, -11.4% (active); in the test with A498 renal, -64.3% (active); in the test on CCRF-CEM leukemia, 5.76% (active). Besides, the growth with MOLT-4 leukemia is -5.86% (active).

With `CN1[C@@H]2CC[C@H]1/C(=C\c1ccccc1)C1=C2[C@@H](c2ccccc2)C(C#N)=C(N)O1`, the growth in the test with HCT-15 colon is 81.1%; in the test on HT29 colon it was 67.7%; with SNB-75 CNS, 80.4%; in the test on SNB-19 CNS, 83.6%; in the test with U251 CNS, 77.7%; in the test with PC-3 prostate, 72.8%. Also, the growth in the test with SK-MEL-5 melanoma is 74.1%; in the test on UACC-62 melanoma, 73.9%; in the test on LOX IMVI melanoma it was 97.8%; in the test on SK-MEL-28 melanoma it was 104%; in the test with EKVX NSCLC, 98.4%; in the test on SN12C renal, 75.2%. In addition, the growth with UO-31 renal is 61.7%; in the test with TK-10 renal, 89.5%; with ACHN renal, 97.4%; with CAKI-1 renal, 87.4%; in the test with A498 renal, 70.3%; with CCRF-CEM leukemia, 70.6%. Also, in the test with MOLT-4 leukemia, the growth was 67.4%.

Turning to `O=C(O)C1(Cc2cccc(Nc3nccs3)n2)CCC(Oc2cccc(Cl)c2F)CC1` (centres undefined), the growth is 70.7% in the test with HCT-15 colon; 62.8% with HT29 colon; 95.5% in the test with SNB-75 CNS; 75.4% in the test on SNB-19 CNS; 60.8% in the test with U251 CNS; 71.3% in the test on PC-3 prostate. Further, the growth in the test on SK-MEL-5 melanoma is 70.3%; with UACC-62 melanoma, 61.8%; in the test with LOX IMVI melanoma, 74.6%; with SK-MEL-28 melanoma it was 88.4%; with EKVX NSCLC, 90.9%; in the test with SN12C renal it was 73.4%. In addition, the growth in the test on UO-31 renal was 73.5%; in the test on TK-10 renal, 63.8%; in the test on ACHN renal, 68.4%; in the test with CAKI-1 renal, 66.9%; with A498 renal it was 72%; in the test on CCRF-CEM leukemia, 62.6%. Besides, the growth in the test on MOLT-4 leukemia is 67.4%.

Take `O=c1[nH]c([C@@H]2CCCN2)nc2c1oc1ccc(Cl)cc12`: the growth in the test with HCT-15 colon was 66.3%; in the test with HT29 colon, 43.9%; with SNB-75 CNS, 7.8% (active); in the test on SNB-19 CNS it was 74.8%; in the test with U251 CNS, 42.6%; in the test with PC-3 prostate, 58%. Besides, the growth in the test on SK-MEL-5 melanoma is 51.2%; in the test on UACC-62 melanoma, 78.5%; in the test with LOX IMVI melanoma, 39%; in the test on SK-MEL-28 melanoma, 78.8%; with EKVX NSCLC it was 61.4%; with SN12C renal it was 81.3%. In addition, the growth was 58.4% with UO-31 renal; 52.3% in the test on TK-10 renal; 71.5% with ACHN renal; 42.4% in the test with CAKI-1 renal; 6.25% (active) in the test with A498 renal; 63.1% in the test with CCRF-CEM leukemia. Besides, the growth in the test with MOLT-4 leukemia is 68.4%.

As for `CC(=O)O[C@]1(C)C[C@H](O)[C@]2(O)C=CO[C@H](O[C@@H]3O[C@H](CO)[C@@H](O)[C@H](O)[C@H]3O)[C@@H]21`, the growth is 99.1% with HCT-15 colon; 103% with HT29 colon; 83.3% with SNB-75 CNS; 99.6% in the test on SNB-19 CNS; 99.8% with U251 CNS; 103% in the test with PC-3 prostate. In addition, the growth in the test on SK-MEL-5 melanoma was 103%; in the test on UACC-62 melanoma, 100%; in the test with LOX IMVI melanoma it was 105%; with SK-MEL-28 melanoma, 112%; in the test on EKVX NSCLC it was 92.7%; in the test with SN12C renal, 101%. The growth with UO-31 renal was 90.6%; in the test with TK-10 renal, 95.9%; in the test on ACHN renal, 108%; in the test on CAKI-1 renal, 102%; in the test on A498 renal it was 110%; in the test on CCRF-CEM leukemia it was 109%. Moreover, the growth in the test on MOLT-4 leukemia is 97.5%.
